Source: PubChem BioAssay (National Center for Advancing Translational Sciences (NCATS))
HP1b chromo inh = HTS for Inhibitors of HP1-beta Chromodomain Interactions with Methylated Histone Tails. AID 540317, 2011. Potency, µM (series often up to 114 µM), for inactives: top-dose activity change, negative = inhibition, hits mostly inhibitors. AlphaScreen HP1-beta / biotin-H3K9me3 peptide binding. actives 0.56% (n = 390,000); note: nearly all actives have a fitted effect of over 70% in size
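HP1-beta protein (50 nM final) preincubated 30 min at room temperature with biotinylated H3(1-18)K9me3 peptide (50 nM) in PBS pH 7.4, 0.01% Tween-20, then compound added for 30 min. AlphaScreen streptavidin donor/nickel chelate acceptor beads (10 ug/mL final), 30 min dark, luminescence read.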
BAZ2B block = qHTS Assay for Inhibitors of BAZ2B. AlphaScreen BAZ2B-H3K14Ac peptide displacement. actives 4.4% (n = 360,000). AID 504333, 2011. Bromodomain adjacent to zinc finger domain protein 2B (Homo sapiens), Q9UIF8. Potency, µM (highest dose often 114 µM), for the others: at the top dose activity change, negative = inhibition, actives largely listed as inhibitors; note: % is set by controls: 0 for no effect and ±100 for the full control effect; nearly all actives have a fitted effect of over 60% in size
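AlphaScreen luminescence quantifies BAZ2B engagement of H3K14Ac peptide; the protein and biotinylated peptide are both at 50 nM final, buffer PBS pH 7.4 with 0.01% Tween-20, all steps at room temperature.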
G9a block = qHTS Assay for Inhibitors of Histone Lysine Methyltransferase G9a. Histone-lysine N-methyltransferase EHMT2 (Homo sapiens), Q96KQ7. G9a H3K9 monomethylation, AlphaScreen, 2 h. Potency, µM (top dose mostly 102 µM), for the others: at the highest dose activity, negative = inhibition, actives largely listed as inhibitors. actives 8.8% (n = 350,000). AID 504332, 2011; note: % is set by controls: 0 for no effect and ±100 for the full control effect; nearly all actives have a fitted effect of over 75% in size
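Chemiluminescent proximity detection of H3K9 monomethylation, read after 10 min bead incubation in the dark. Reaction: 20 nM G9a, 500 nM biotin-H3K9 peptide, 20 uM SAM cofactor, 2 h, room temperature, following 15 min enzyme-compound preincubation.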
JMJD2A Tudor inh = qHTS Assay for Inhibitors of JMJD2A-Tudor Domain; actives 4.4% (n = 390,000); AlphaScreen JMJD2A-Tudor / H3K4me3 peptide binding; Potency, µM (highest dose often 114 µM), for inactives: at the highest dose activity change, negative = inhibition, hits mostly inhibitors; note: % is set by controls: 0 for no effect and ±100 for the full control effect; nearly all actives have a fitted effect of over 50% in size
L3MBTL1 block = qHTS Assay for the Inhibitors of L3MBTL1 | Potency, µM (doses to about 57.1 µM), for the others: top-dose activity, negative = inhibition, most hits filed as inhibitors | AlphaScreen L3MBTL1–H3K9me1 peptide binding | actives 0.66% (n = 230,000); note: % is set by controls: 0 for no effect and ±100 for the full control effect; nearly all actives have a fitted effect of over 60% in size
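AlphaScreen assay: L3MBTL1 (50 nM final) was preincubated 30 min at room temperature with biotinylated H3(1-15)K9me1 peptide (75 nM final), then 30 min with library compounds; streptavidin donor and nickel chelate acceptor beads (10 ug/mL final) added, 30 min dark.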
Starred values were filed as active, the others as inactive; u = inconclusive; x = not tested or not shown; [ ] = another dose, or the depositor's remark. Only some compounds are listed: those with a hit (about 11% of all), similar ones and a draw of the others. Calls come from the whole dose curve; as a rule, active = well fitted inhibition curve with a large enough effect; inconclusive = small, poorly fitted or top-dose-only effect; inactive = no such curve, though single readings can be large or run the other way. Potency is the fitted concentration of half-maximal effect.

SMILES	HP1b chromo inh	BAZ2B block	G9a block	JMJD2A Tudor inh	L3MBTL1 block
Cc1ccccc1OCCC(=O)OCC(=O)N(C)c1c(N)n(Cc2ccccc2)c(=O)[nH]c1=O	19.6%	-10.5%	44.7µM*	-29.2%	x
O=c1c2ccccc2sc2nc(C3CCCCC3)n(Cc3ccco3)c(=O)c12	9.1%	u	u	-24.6%	x
Cc1nc(Nc2ccc(Cl)cc2)cc(-c2ccccc2)n1	112.5%	23.1%	43.6%[59 µM]	40.1%	x
CCCCCC(=O)Nc1ccc(-c2csc(N)n2)cc1	24.8%	u	39.8µM*	-29.3%	x
COc1ccc(-n2cccc2/C=C2\C(=N)N3N=C(C(C)C)SC3=NC2=O)cc1	-5.3%	u	u	-24.5%	-28.4%
CC12CCC(C(=O)C1)C1(C)CCCC(=O)C21 (configuration not stated)	28.6%	x	x	-9.0%	x
CCSC1=NC(C)(C)C=C(/C=C/c2ccc(Cl)cc2Cl)N1	-16.7%	-6.6%	50.1µM*	-28.9%	x
CCOc1ccc(C(=O)CC(C(=O)O)N2CCCCC2)cc1 (configuration not stated)	26.8%	2.9%	11.5%[12.7 µM]	-9.1%	1.0%
CCCC/C=C/[C@H](C)[C@@](C)(COC(=O)c1ccc(Br)cc1)Cc1ccccc1	50.5%	x	x	11.7%	x
CC(=O)OCC1=C(C(=O)O)N2C(=O)[C@@H](NC(=O)CSc3ccncc3)[C@@H]2SC1	x	x	2.1%[12.7 µM]	x	x
Cc1cccc(Cn2c(C)c(C)c3cc(C(=O)NCc4ccco4)ccc32)c1	-1.2%	-33.3%	-47.7%[59 µM]	u	x
Cc1ccc(NC(=O)Cn2nc(-c3ccccc3)nc(Cc3ccc(Cl)cc3)c2=O)cc1	24.5%	-3.0%	-0.3%[59 µM]	-10.7%	x
CCN1CCN(CCNC(=O)c2ccc3c(c2)N(Cc2ccc(F)cc2)C(=O)/C(=C/c2ccccc2)S3)CC1	u	39.8µM*	u	u	x
Cc1ccc(C2(c3ccc(C)cc3)CC2C(=O)Nc2ccc([N+](=O)[O-])cc2O)cc1 (configuration not stated)	-31.8%	u	25.1µM*	u	-24.2%
C=CCn1c(SCC(=O)c2ccccc2)nnc1-c1ccc2c(c1)OCO2	-19.2%	u	20µM*	35.5µM*	x
CCCCC1CCC(C(=O)N2CC(=O)Nc3ccc(Br)cc3C2c2ccc(F)cc2)CC1 (configuration not stated)	24.9%	-15.9%	u	-24.9%	x
Cc1ccc(C2=NN(CC(=O)NC(C)c3ccccc3)C(=O)CC2)cc1 (configuration not stated)	9.8%	-29.4%	-9.2%[59 µM]	-25.7%	x
COc1cccc(/C=N/n2c(COc3ccccc3)n[nH]c2=S)c1OC	-12.9%	-31.6%	8.91µM*	28.2µM*	x
Cc1nc2c(C(=O)NCc3ccccc3Cl)c[nH]n2c(=O)c1Cc1cccc(Cl)c1	4.9%	u	6.0%[59 µM]	u	x
CC(C)(C)NC(=O)NC(=O)CSc1ccc(S(=O)(=O)N2CCCCC2)cn1	42.4%	28.1%	12.3%[12.7 µM]	-22.9%	39.7%
CCOc1ccccc1OCCOc1ccccc1OC(C)C	140.6%	48.6%	114.8%	71.4%	x
CC(=O)c1sc(Nc2ccccn2)nc1C	28.1%	50.1µM*	-5.9%[59 µM]	9.5%	-2.0%
O=C(CSc1nnc(Nc2ccccc2)s1)NCc1ccco1	1.2%	x	-22.1%[59 µM]	-15.1%	-6.9%
CN(C)c1ccc(/C=N/NC(=S)NCc2ccccc2)cc1	50.1µM*	u	u	12.6µM*	u
Cc1c(C(=O)N/N=C/c2cccnc2)nnn1-c1nonc1N	3.7%	4.3%	14.3%	-14.4%	x
SMILES	HP1b chromo inh	BAZ2B block	G9a block	JMJD2A Tudor inh	L3MBTL1 block
CN1CCN(c2ncc3c(n2)CCN(Cc2cc(Br)cs2)C3)CC1	-1.9%	u	u	56.2µM*	x
Cn1ccc2cc(S(=O)(=O)N3CCCN(C(=O)Nc4ccccc4Br)CC3)ccc21	6.0%[57 µM]	-14.4%	-3.4%[59 µM]	-25.2%	x
COc1cc(OC)cc(C(=O)NC(=S)Nc2ccc(Cl)c(C(=O)O)c2)c1	7.2%	u	44.7µM*	89.1µM*	1.3%
COc1ccc(C2=NN(C(N)=S)C(c3ccco3)C2)cc1 (configuration not stated)	-15.9%	u	22.4µM*	-35.6%	-15.6%
Cc1nc(-n2nc(C)c(CCC(C)C)c2C)sc1C(=O)Nc1ccc(Br)cc1	48.0%	9.2%	7.0%[59 µM]	0.3%	x
COc1cc2c(=O)c(C(=O)c3ccc(C)c(C)c3)cn(Cc3ccccc3F)c2cc1OC	40.7%	3.9%	-17.7%[59 µM]	-23.6%	x
COc1ccc(S(=O)(=O)N2CCOCC2)cc1OC	25.9%	8.0%	1.4%[59 µM]	4.8%	3.2%
CC(=O)c1cccc(-n2c(CCC(=O)O)ccc2-c2ccccc2)c1	16.5%	-23.6%	39.8µM*	-18.5%	x
O=C(CSCc1ccc(Br)cc1)N1CCCC1	53.8%	-11.8%	0.0%	6.0%	-0.7%
CC1=C(C#N)c2nc(N)c(C#N)c(C)c2/C1=C\c1ccc(OCC(=O)O)c(Cl)c1	u	50.1µM*	22.4µM*	20µM*	u
COc1ccccc1-c1nc(C#N)c(N2CCN(c3cccc(Cl)c3)CC2)o1	u	6.1%	0.708µM*	u	-12.9%
C/C(=N\NC(=S)Nc1ccc(F)cc1)c1ccc2c(c1)OCCO2	u	35.5µM*	u	31.6µM*	u
S=C(NCCCCN(Cc1ccc(Cl)cc1)c1ccc(Br)cn1)NCCCc1cnc[nH]1	25.1µM*	x	x	44.7µM*	x
CCC(=O)N1CCc2cc(S(=O)(=O)NC(CC(C)C)C(=O)Nc3ccc(CC)cc3)ccc21 (configuration not stated)	41.3%	x	6.1%[59 µM]	-1.0%	x
O=C(NCCCn1ccnc1)c1cccc(Cl)c1	13.7%	-17.4%	-8.0%	-0.3%	x
CC(=O)N1CCc2cc(Br)cc(S(=O)(=O)N3CCN(c4ccccn4)CC3)c21	u	6.9%	-6.7%	79.4µM*	4.7%
O=C(NNS(=O)(=O)c1ccccc1)c1ccc([N+](=O)[O-])cc1	44.9%	-15.9%	-50.5%	-6.5%	7.2%
COc1ccc(CCNC(=O)Cn2cc(S(=O)(=O)Cc3ccccc3Cl)c3ccccc32)cc1OC	9.5%	-13.6%	-1.4%[59 µM]	-18.5%	x
CCn1c(=O)c(C(=O)CN2c3ccccc3CC2C)c(N)n(Cc2ccccc2)c1=O (configuration not stated)	u	35.5µM*	22.4µM*	u	-18.0%
